Data taken from ChEMBL document CHEMBL4513146, “CO-ADD screening of Karazin Kharkiv National University (Ukraine) compounds”.
Measured potencies and affinities stand elsewhere.

What was measured:
Staphylococcus aureus = conditions: Concentration 32 ug.mL-1;; ASSAY_TEST Inhibition of Bacterial Growth; detection method Absorption (OD600); MEDIA CAMHB; plate type 384well; NBS; CORNING #3640; time 18 hr
Escherichia coli = conditions: Concentration 32 ug.mL-1;; ASSAY_TEST Inhibition of Bacterial Growth; detection method Absorption (OD600); MEDIA CAMHB; plate type 384well; NBS; CORNING #3640; time 18 hr

| SMILES | Inhibition (Staphylococcus aureus) [%] | Inhibition (Escherichia coli) [%] |
| --- | --- | --- |
| O=C(Cn1nc2ccc(Sc3cccc(F)c3)nn2c1=O)NCc1ccc(Cl)cc1 | 1.01 | 1.23 |
| COc1cc(NC(=O)Cn2nc3c4c5c(sc4ncn3c2=O)CCCC5)cc(OC)c1 | -0.84 | -8.54 |
| COc1ccccc1Cn1c(=O)c2sccc2n2c(=O)n(Cc3ccc(Br)cc3)nc12 | 5.17 | 2.24 |
| Cc1ccc(-c2cc3c4nnc(CCC(=O)NCc5ccc(C(F)(F)F)cc5)n4ccn3n2)cc1C | 3.78 | -2.88 |
| O=C(Cn1nc2ccc(Sc3cccc(F)c3)nn2c1=O)Nc1ccc2c(c1)OCCO2 | 11.29 | -2.18 |
| CCCCc1ccc(NC(=O)Cn2nc3c(SC4CCCCC4)nccn3c2=O)cc1 | -1.79 | -6.08 |
| COC(=O)c1ccc(NC(=O)Cn2nc3nc(N4CCCCCC4)ccn3c2=O)cc1 | 7.17 | -2.48 |
| CCOC(=O)c1cccc(NC(=O)Cn2nc3c4cc(-c5ccc(C)c(C)c5)nn4ccn3c2=O)c1 | -12.42 | -16.13 |
| Cc1ccc(CNC(=O)Cn2nc3c(N4CCN(c5ccccc5C)CC4)nccn3c2=O)cc1 | 4.45 | -8.18 |
| COc1ccc(NC(=O)Cn2nc3c4c5c(sc4ncn3c2=O)CCCC5)cc1 | 2.3 | -5.34 |
| O=S(=O)(c1ccc2nncn2c1)N(Cc1ccccc1F)c1ccc(F)c(F)c1 | -7.25 | -4.39 |
| CCOC(=O)N1CCN(C(=O)CCc2nnc3c4cc(-c5ccc(F)cc5)nn4ccn23)CC1 | 10.85 | 2.2 |
| COc1ccc(Cn2nc3ccc(-c4ccccc4)nn3c2=O)cc1F | 20.86 | 2.33 |
| CCc1ccccc1NC(=O)Cn1nc2c(SC3CCCCC3)nccn2c1=O | 7.59 | -2.96 |
| COC(=O)c1ccc(NC(=O)Cn2nc3c(Oc4ccccc4)nccn3c2=O)cc1 | 1.06 | -10.41 |
| CC(C)n1c(=O)c2ccc(C(=O)NC3CCCC3)cc2n2c(=O)n(Cc3cccc(C(F)(F)F)c3)nc12 | 8.2 | 0.25 |
| Cc1ccc(CNC(=O)Cn2nc3ccc(SCc4ccc(Cl)cc4)nn3c2=O)cc1 | 11.66 | -2.92 |
